Data as given in PubChem BioAssay (NCATS).
Inconclusive results are not listed. Entries that show only a call come without a potency. The source made the active and inactive calls. The call rests on the fitted dose curve; in most records, active means well fitted inhibition curve with a large enough effect; inconclusive means small, poorly fitted or top-dose-only effect; inactive means no such curve, though single readings can be large or run the other way.

Test: qHTS Screen of the MIPE 4.0 Collection Against Ewings Sarcoma (EW8) (AID 1259255); further: nearly all actives have a fitted effect of over 35% in size
Conditions: EW8 Ewing sarcoma viability, CellTiter-Glo, 48 h; series mostly up to 45.8 µM
Source text: There is a large unmet medical need for treatments for Ewing sarcoma, a pediatric sarcoma. We sought to identify compounds that inhibited Ewing sarcoma cells in vitro with the goal to then test promising drugs in two drug combinations in vitro to look for synergistic drug combinations. Promising combinations would then proceed to additional validation, including in vivo testing.
Using the NCATS developed oncology compound library called the Mechanism of Interrogation Plate (MIPE), four Ewing sarcoma cell lines were evaluated (TC32, TC71, RDES, EW8). Compounds, in a 12-point titration series, were incubated with cells for 48 hours and the read out was cell viability (CellTiter-Glo from Promega). These initial experiments were used to select appropriate concentrations of each single agent for subsequent two-drug matrix combinations such that the concentrations in the matrices would span both activity and non-activity.
Cells, in the log phase of growth, were seeded in 5 uL of RPMI plus 5% FBS, […] L-glutamine, 100 U/ml penicillin and 100 ug/ml streptomycin into 1536-well solid-bottom white tissue culture treated Greiner Bio One Plates (789173-F) using a MultiDrop Combi (Thermofisher Scientific) dispenser and a small sterile cassette. One column was media alone to be used as a :"no cells" control. The plates were then covered with sterilized stainless steel gasketed lids from Kalypsys. After allowing cells to attach for 4 hours, 23 nL of test compound or control (negative control DMSO and positive control 9.2 uM Bortezomib-final) were added from a 1536-well polypropylene compound source plate to each well using a 1536 head pin tool from Kalypsys. Cells were then incubated for 48 hours at 37C, 95% relative humidity and 5% CO2. After 48 hours, plates were removed from the incubator and 3 uL of CellTiter-Glo (Promega) was added using an Aurora Flying Reagent Dispenser Bioraptor. Plates were incubated at room temperature for 10 minutes prior to reading the luminescence on the Viewlux (PerkinElmer). The relative luciferase units are used to calculate the percent activity using the activity of DMSO in the cells and no cells columns for normalization of no inhibition and full inhibition respectively.
Potency means the concentration at half of the fitted maximal effect.

SMILES	Potency
NCCCC(N)(C(=O)O)C(F)F (stereo not given)	inactive
CC1(C)CNc2cc(NC(=O)c3cccnc3NCc3ccncc3)ccc21	23.5 µM (active)
CC(C)(Sc1ccc(CCN(CCCCC2CCCCC2)C(=O)NC2CCCCC2)cc1)C(=O)O	4.69 µM (active)
NC(=O)c1ccc(I)c([N+](=O)[O-])c1	inactive
C[C@H](NC(=O)Cc1cc(F)cc(F)c1)C(=O)N[C@@H]1C(=O)N(C)c2ccccc2-c2ccccc21	11.8 µM (active)
CC[C@@H](C)[C@H](NC(=O)[C@H](CC1CCCCC1)NC(=O)c1ccno1)C(=O)N1CCC2(CCc3ccccc32)CC1	inactive
NC(N)=NC(=O)c1nc(Cl)c(N)nc1N	inactive
O=c1n(CCCN2CCN(c3cccc(Cl)c3)CC2)nc2ccccn12	inactive
Nc1ncnc2nc(-c3ccc(N4CCOCC4)nc3)cc(-c3cccc(Br)c3)c12	33.2 µM (active)
CCc1cc(Nc2nccc(-c3c(-c4ccc(OC)c(C(=O)Nc5c(F)cccc5F)c4)nc4ccccn34)n2)c(OC)cc1N1CCC(N2CCN(S(C)(=O)=O)CC2)CC1	18.7 µM (active)
CS(=O)(=O)c1ccc(C(=O)Nc2ccc(Cl)c(-c3ccccn3)c2)c(Cl)c1	inactive
NC(=O)C1CCCc2c1[nH]c1ccc(Cl)cc21 (stereo not given)	inactive
COc1ccc2nc(S(=O)Cc3ncc(C)c(OC)c3C)[nH]c2c1 (stereo not given)	inactive
COc1nc(-c2ccc3c(c2)OCO3)n(-c2ccc(NC(=O)CSc3ccccc3)cc2)n1	inactive
O=c1[nH]cnc2[nH]ncc12	inactive
CC(C)(C)NCC(O)c1ccc(O)c(CO)c1 (stereo not given)	inactive
O=C(O)CCc1ccc(NCc2cccc(Oc3ccccc3)c2)cc1	inactive
COc1ccc(C2=N[C@H](c3ccc(Cl)cc3)[C@H](c3ccc(Cl)cc3)N2C(=O)N2CCNC(=O)C2)c(OC(C)C)c1	5.26 µM (active)
Cc1[nH]c(=O)c(C#N)cc1-c1ccncc1	inactive
O=C(O)[C@@H](c1ccc(OCc2ccc3ccccc3n2)cc1)C1CCCC1	inactive

SMILES	Potency
CCC(C)N(C)C(=O)c1cc2ccccc2c(-c2ccccc2Cl)n1 (stereo not given)	inactive
CC1(C)SCCN(S(=O)(=O)c2ccc(OCC#CCO)cc2)[C@@H]1C(=O)NO	inactive
CN(C)c1ccc(Nc2nc(N)n(C(=O)c3c(F)cccc3F)n2)cc1	0.132 µM (active)
Cc1cc(C=c2sc3nc4ccccc4n3c2=O)c(C)n1-c1ccccc1	inactive
Cc1cc2c(C(C)C)c(O)c(O)c(C=O)c2c(O)c1-c1c(C)cc2c(C(C)C)c(O)c(O)c(C=O)c2c1O	11.8 µM (active)
CC[C@H](Nc1ncnc2nc[nH]c12)c1nc2cccc(F)c2c(=O)n1-c1ccccc1	2.64 µM (active)
CCCC(CCC)C(=O)O	inactive
Cc1cn[nH]c1	0.059 µM (active)
CCOC(=O)C1=C[C@]2(CC)CCCN3CCc4c(n1c1ccccc41)[C@@H]32	18.7 µM (active)
COc1ccccc1[C@H](c1cccc2ccccc12)[C@@](C)(C#N)C(=O)N1CCC(c2cccc(C(F)(F)F)c2)CC1	6.62 µM (active)
N#CC[C@H](C1CCCC1)n1cc(-c2ncnc3[nH]ccc23)cn1	16.6 µM (active)
Cc1cc([C@@H](C)Nc2ccccc2C(=O)O)c2nc(N3CCOCC3)cc(=O)n2c1	42.9 µM (active)
CC(c1cc2ccccc2s1)N(O)C(N)=O (stereo not given)	inactive
O=C(Nc1nc2ccccc2n1CCN1CCOCC1)c1cccc([N+](=O)[O-])c1	20.9 µM (active)
CCCCNc1cc(C(=O)O)cc(S(N)(=O)=O)c1Oc1ccccc1	inactive
Cn1c(=O)c(F)c(Nc2ccc(I)cc2F)c2c(=O)n(C[C@@H](O)CO)cnc21	inactive
O=NN(CCCl)C(=O)NCCCl	inactive
CCOc1ccc(Cc2cc([C@@H]3O[C@H](CO)[C@@H](O)[C@H](O)[C@@H]3O)ccc2Cl)cc1	inactive
O=C1[C@H](Cc2ccc(O)cc2)N2C(=O)CCN(C(=O)NCc3ccccc3)[C@H]2CN1Cc1cccc2ccccc12	2.64 µM (active)
CC(C)OC(=O)C1=CN(C(=O)c2ccc(F)c(F)c2)CC(C)(C)c2c1[nH]c1ccccc21	inactive
